Compounds without any hit were thinned out: in the full panel of roughly 83,000, 20% have a hit.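 Method: cells in 96-well plates; compound added at one concentration; 48 h incubation; percent growth measured; values under 10 scored active.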 Calls of active or inactive are those of the source.
Key:
Test in all cases: NCI-60 one-dose screen, 48 h (100 = growth as untreated, 0 = no growth, -100 = all killed)
Conditions in all cases: 10 µM
HOP-92 NSCLC = tested on: HOP-92 NSCLC
786-0 renal = tested on: 786-0 renal
SN12C renal = tested on: SN12C renal
UO-31 renal = tested on: UO-31 renal
TK-10 renal = tested on: TK-10 renal
ACHN renal = tested on: ACHN renal
A498 renal = tested on: A498 renal
CCRF-CEM leukemia = tested on: CCRF-CEM leukemia
RPMI-8226 leukemia = tested on: RPMI-8226 leukemia
OVCAR-8 ovarian = tested on: OVCAR-8 ovarian
OVCAR-4 ovarian = tested on: OVCAR-4 ovarian
SK-OV-3 ovarian = tested on: SK-OV-3 ovarian
IGROV1 ovarian = tested on: IGROV1 ovarian
NCI/ADR-RES ovarian = tested on: NCI/ADR-RES ovarian
BT-549 breast = tested on: BT-549 breast
MDA-MB-435 melanoma = tested on: MDA-MB-435 melanoma
MCF7 breast = tested on: MCF7 breast
HCT-116 colon = tested on: HCT-116 colon
HCC-2998 colon = tested on: HCC-2998 colon
KM12 colon = tested on: KM12 colon

Measured: growth

CC[C@]12C=CCN3CC[C@@]4(c5ccc(OC)cc5N(C)[C@H]4[C@@](O)(C(=O)OC)[C@@H]1OC(=O)CCC[P+](c1ccc(C)cc1)(c1ccc(C)cc1)c1ccc(C)cc1)[C@@H]32
active: HOP-92 NSCLC -83.2% | 786-0 renal -88% | SN12C renal -88.1% | UO-31 renal -97.4% | TK-10 renal -88.5% | ACHN renal -97.8% | A498 renal -88.6% | CCRF-CEM leukemia -67% | RPMI-8226 leukemia -56.3% | OVCAR-8 ovarian -85% | OVCAR-4 ovarian -73.5% | SK-OV-3 ovarian -81% | IGROV1 ovarian -89.5% | BT-549 breast -96.9% | MDA-MB-435 melanoma -57.5% | MCF7 breast -76.3% | HCT-116 colon -93.4% | HCC-2998 colon -91.4% | KM12 colon -76.1%
inactive: NCI/ADR-RES ovarian 18.1%

O=C(NC([Se])=NC1CCCCC1)c1ccc2c(c1)OCO2
inactive: HOP-92 NSCLC 118% | 786-0 renal 44.1% | SN12C renal 51.9% | UO-31 renal 38.5% | TK-10 renal 55.5% | ACHN renal 17% | A498 renal 31.3% | CCRF-CEM leukemia 35.3% | RPMI-8226 leukemia 63% | OVCAR-8 ovarian 37.7% | OVCAR-4 ovarian 70.5% | IGROV1 ovarian 43.6% | NCI/ADR-RES ovarian 34.4% | BT-549 breast 96.7% | MDA-MB-435 melanoma 86.4% | MCF7 breast 81.6% | HCT-116 colon 24.7% | HCC-2998 colon 74.1% | KM12 colon 32.4%
active: SK-OV-3 ovarian 8.53%

O=C(/C=C/c1ccc(Cl)cc1)c1nc2ccccc2n1Cc1ccc(Br)cc1
active: CCRF-CEM leukemia -10.9% | RPMI-8226 leukemia -13.4% | MCF7 breast 9.41%
inactive: HOP-92 NSCLC 40.2% | 786-0 renal 38.9% | SN12C renal 52.9% | UO-31 renal 42.6% | TK-10 renal 93.7% | ACHN renal 51.1% | A498 renal 115% | OVCAR-8 ovarian 66% | OVCAR-4 ovarian 68.5% | SK-OV-3 ovarian 94.7% | IGROV1 ovarian 52.4% | NCI/ADR-RES ovarian 62.6% | BT-549 breast 37.2% | MDA-MB-435 melanoma 54.2% | HCT-116 colon 33.1% | HCC-2998 colon 65.3% | KM12 colon 67.6%

CC1=C(CCC=NNC(N)=O)C2=C(C)C3(CC3)[C@@](C)(O)C(=O)C2=C1
active: HOP-92 NSCLC -11.3% | 786-0 renal -3.6% | SN12C renal -61.3% | UO-31 renal -65.2% | TK-10 renal -10.5% | ACHN renal -37.7% | A498 renal -67.2% | RPMI-8226 leukemia 1.7% | OVCAR-8 ovarian -58.7% | OVCAR-4 ovarian -38.1% | SK-OV-3 ovarian -72.1% | IGROV1 ovarian -34% | NCI/ADR-RES ovarian -39.3% | BT-549 breast -33.7% | MDA-MB-435 melanoma -96.3% | MCF7 breast -74.8% | HCT-116 colon 1.04% | HCC-2998 colon -87% | KM12 colon 1%
inactive: CCRF-CEM leukemia 10.4%

CC1=C(C=O)C2=C(C)C3(CC3)[C@@](C)(O)C(=O)C2=C1
inactive: HOP-92 NSCLC 18.5% | SN12C renal 44.2% | UO-31 renal 11.2% | TK-10 renal 53.6% | CCRF-CEM leukemia 18% | RPMI-8226 leukemia 17.1% | OVCAR-4 ovarian 44.5% | IGROV1 ovarian 53.6% | NCI/ADR-RES ovarian 16% | MCF7 breast 14% | HCC-2998 colon 17.2% | KM12 colon 16.3%
active: 786-0 renal -38.7% | ACHN renal -61.1% | A498 renal -30.3% | OVCAR-8 ovarian -25.3% | SK-OV-3 ovarian -3.31% | BT-549 breast -14.5% | MDA-MB-435 melanoma -35.2% | HCT-116 colon -34.7%

CC(C)C[C@H](NC(=O)CNC(=O)C[C@H]1O[C@@H]2OC3(C)CC[C@H]4[C@H](C)CC[C@@H]([C@H]1C)[C@@]24OO3)B(O)O
active: HOP-92 NSCLC -20.1% | SN12C renal -53.1% | ACHN renal 7.48% | CCRF-CEM leukemia -9.96% | RPMI-8226 leukemia -14.5% | OVCAR-8 ovarian 5.76% | IGROV1 ovarian 2.58% | BT-549 breast -83.5% | MDA-MB-435 melanoma -61.2% | HCT-116 colon -72.3% | HCC-2998 colon -95.1% | KM12 colon -15.4%
inactive: 786-0 renal 21% | UO-31 renal 15.5% | TK-10 renal 12.1% | A498 renal 43.1% | OVCAR-4 ovarian 22.1% | SK-OV-3 ovarian 41.6% | NCI/ADR-RES ovarian 94.2% | MCF7 breast 19.1%

CC12OOC(C)(OO1)C2CCC(=O)NCCNc1ccnc2cc(Cl)ccc12 (stereo not given)
inactive: HOP-92 NSCLC 111% | 786-0 renal 107% | SN12C renal 99.4% | UO-31 renal 76.1% | TK-10 renal 121% | ACHN renal 97% | A498 renal 106% | CCRF-CEM leukemia 80.6% | RPMI-8226 leukemia 78.8% | OVCAR-8 ovarian 97.6% | OVCAR-4 ovarian 96.8% | SK-OV-3 ovarian 91.2% | IGROV1 ovarian 89.2% | NCI/ADR-RES ovarian 98.3% | BT-549 breast 106% | MDA-MB-435 melanoma 97.7% | MCF7 breast 82.3% | HCT-116 colon 100% | HCC-2998 colon 99.7% | KM12 colon 101%

CCOP(=O)(CC(F)(F)C(F)(F)F)OCC
inactive: 786-0 renal 15.2% | SN12C renal 62.1% | UO-31 renal 25.1% | TK-10 renal 17% | A498 renal 126% | SK-OV-3 ovarian 111% | IGROV1 ovarian 60.2% | NCI/ADR-RES ovarian 14% | BT-549 breast 49% | MDA-MB-435 melanoma 18.4% | HCC-2998 colon 86.3% | KM12 colon 89.3%
active: HOP-92 NSCLC -7.91% | ACHN renal -23.1% | CCRF-CEM leukemia 8.28% | RPMI-8226 leukemia 7.92% | OVCAR-8 ovarian -80.2% | OVCAR-4 ovarian -14.9% | MCF7 breast 9.98% | HCT-116 colon -70.7%

C[C@H]1[C@H](OC(=O)CCC(=O)Nc2cnccn2)O[C@@H]2OC3(C)CC[C@H]4[C@H](C)CC[C@@H]1[C@@]24OO3
inactive: HOP-92 NSCLC 51.8% | 786-0 renal 53.6% | SN12C renal 45.3% | UO-31 renal 11% | TK-10 renal 42.2% | ACHN renal 25.4% | A498 renal 101% | CCRF-CEM leukemia 35.4% | RPMI-8226 leukemia 21.5% | OVCAR-8 ovarian 20.7% | OVCAR-4 ovarian 44.1% | SK-OV-3 ovarian 77.4% | IGROV1 ovarian 25.7% | NCI/ADR-RES ovarian 19.1% | BT-549 breast 24% | MDA-MB-435 melanoma 16.1% | MCF7 breast 24.4% | HCT-116 colon 14.6% | HCC-2998 colon 63.5% | KM12 colon 22.3%

O=C(/C=C/c1ccc(Cl)cc1Cl)c1nc2ccccc2n1Cc1ccc(Br)cc1
active: CCRF-CEM leukemia 5.89% | RPMI-8226 leukemia 2.18%
inactive: HOP-92 NSCLC 65.8% | 786-0 renal 32.6% | SN12C renal 75.7% | UO-31 renal 50.9% | TK-10 renal 99.8% | ACHN renal 71.3% | A498 renal 103% | OVCAR-8 ovarian 80.6% | OVCAR-4 ovarian 73.7% | SK-OV-3 ovarian 92.9% | IGROV1 ovarian 68.4% | NCI/ADR-RES ovarian 82.1% | BT-549 breast 59.2% | MDA-MB-435 melanoma 79.2% | MCF7 breast 17.1% | HCT-116 colon 25.8% | HCC-2998 colon 70.4% | KM12 colon 82.7%

CC1=C(CCC=O)C2=C(C)C3(CC3)[C@@](C)(O)C(=O)C2=C1
active: HOP-92 NSCLC -64.3% | 786-0 renal -48.9% | SN12C renal -82.3% | UO-31 renal -99.7% | TK-10 renal -91.6% | ACHN renal -100% | A498 renal -56.8% | CCRF-CEM leukemia -15.3% | RPMI-8226 leukemia 1.91% | OVCAR-8 ovarian -73.4% | OVCAR-4 ovarian -97.4% | SK-OV-3 ovarian -62% | IGROV1 ovarian -79.5% | NCI/ADR-RES ovarian -43.5% | BT-549 breast -23% | MDA-MB-435 melanoma -88.8% | MCF7 breast -44.2% | HCT-116 colon -63.9% | HCC-2998 colon -91.6% | KM12 colon -72.9%

COCCOCCOCCOc1ccc(-n2cc(CCCN(CCNc3ccnc4cc(Cl)ccc34)C(=O)CCC(=O)O[C@@H]3O[C@@H]4OC5(C)CC[C@H]6[C@H](C)CC[C@@H]([C@H]3C)[C@@]46OO5)nn2)cc1
inactive: HOP-92 NSCLC 19.3% | 786-0 renal 47% | SN12C renal 52.2% | UO-31 renal 16.4% | TK-10 renal 52.5% | ACHN renal 47.1% | A498 renal 94.9% | CCRF-CEM leukemia 26.4% | RPMI-8226 leukemia 26.3% | OVCAR-8 ovarian 20.9% | OVCAR-4 ovarian 45.7% | SK-OV-3 ovarian 76.1% | IGROV1 ovarian 44.8% | NCI/ADR-RES ovarian 26.8% | MDA-MB-435 melanoma 24.8% | MCF7 breast 22.2% | HCT-116 colon 15.5% | HCC-2998 colon 67.2% | KM12 colon 28.6%
active: BT-549 breast 4.88%

O=C(/C=C/c1ccccc1)c1nc2ccccc2n1Cc1ccc(Br)cc1
active: HOP-92 NSCLC -54% | 786-0 renal -89.8% | SN12C renal -58.7% | UO-31 renal -94.9% | TK-10 renal -47.9% | ACHN renal -74.5% | CCRF-CEM leukemia -7.81% | RPMI-8226 leukemia -23.1% | OVCAR-8 ovarian -18.5% | IGROV1 ovarian -57.8% | NCI/ADR-RES ovarian -37.4% | BT-549 breast -69.8% | MDA-MB-435 melanoma -27.9% | MCF7 breast -48.7% | HCT-116 colon -88.1% | HCC-2998 colon -97.3% | KM12 colon -32.5%
inactive: A498 renal 51% | OVCAR-4 ovarian 27% | SK-OV-3 ovarian 28.7%

CC[C@]12C=CCN3CC[C@@]4(c5ccc(OC)cc5N(C)[C@H]4[C@@](O)(C(=O)OC)[C@@H]1OC(=O)CCCC[P+](c1ccc(OC)cc1)(c1ccc(OC)cc1)c1ccc(OC)cc1)[C@@H]32
inactive: UO-31 renal 15.5% | NCI/ADR-RES ovarian 84.3%
active: HOP-92 NSCLC -74.5% | 786-0 renal -92.9% | SN12C renal -95.3% | TK-10 renal -88.2% | ACHN renal -49.2% | A498 renal -54.7% | CCRF-CEM leukemia -59.1% | RPMI-8226 leukemia -68.8% | OVCAR-8 ovarian -90.2% | OVCAR-4 ovarian -37.7% | SK-OV-3 ovarian -82.5% | IGROV1 ovarian -92% | BT-549 breast -96.7% | MDA-MB-435 melanoma -88.5% | MCF7 breast -82.6% | HCT-116 colon -94.9% | HCC-2998 colon -88.4% | KM12 colon -68.8%

O=C(/C=C/c1ccccc1Cl)c1nc2ccccc2n1Cc1ccc(F)cc1
active: HOP-92 NSCLC -65.4% | 786-0 renal -95.3% | SN12C renal -89.4% | UO-31 renal -99.6% | TK-10 renal -44.2% | ACHN renal -88% | CCRF-CEM leukemia -25.4% | RPMI-8226 leukemia -29.7% | OVCAR-8 ovarian -66.1% | OVCAR-4 ovarian 4.42% | SK-OV-3 ovarian 8.31% | IGROV1 ovarian -78.1% | NCI/ADR-RES ovarian -56% | BT-549 breast -92.2% | MDA-MB-435 melanoma -46.7% | MCF7 breast -59.3% | HCT-116 colon -96.3% | HCC-2998 colon -99.7% | KM12 colon -60.5%
inactive: A498 renal 62.5%

From PubChem BioAssay (NCI)
